Experiments:
[1] = test system: Human papillomavirus type 1a protein E7 (residues 44-93); experiment: HPV1a E7 fragment binders on microarrays, primary screen, biochemical, small-molecule microarray, residues 44-93, 635 nm fluorescence (AID 1108); conditions: small-molecule microarray binding, fluorescence 635 nm; higher = more signal;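 further: E7 fragment applied at 1 µg/mL in TBST for 1 h at 4 C; score combines spot fluorescence with its signal to noise ratio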
[2] = modulators of HCV replicon luciferase signal, primary screen, HCV replication inhibitor project, Huh7 cells, luciferase reporter (AID 1109); conditions: 48 h, higher = more signal;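 further: huh7 hepatoma cells harbouring a luciferase neomycin HCV replicon reporter; luciferase luminescence as measure of HCV replicon replication; test concentration not given here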
[3] = biological target: Left-right determination factor 2 (Homo sapiens) (UniProt O00292); experiment: LEFTY2 binders on small-molecule microarrays, primary screen, biochemical, small-molecule microarray, 635 nm fluorescence scan (AID 1110); conditions: LEFTY2 binding, higher = more signal
Sequence of Left-right determination factor 2 (Homo sapiens) (O00292 whole entry, looked up): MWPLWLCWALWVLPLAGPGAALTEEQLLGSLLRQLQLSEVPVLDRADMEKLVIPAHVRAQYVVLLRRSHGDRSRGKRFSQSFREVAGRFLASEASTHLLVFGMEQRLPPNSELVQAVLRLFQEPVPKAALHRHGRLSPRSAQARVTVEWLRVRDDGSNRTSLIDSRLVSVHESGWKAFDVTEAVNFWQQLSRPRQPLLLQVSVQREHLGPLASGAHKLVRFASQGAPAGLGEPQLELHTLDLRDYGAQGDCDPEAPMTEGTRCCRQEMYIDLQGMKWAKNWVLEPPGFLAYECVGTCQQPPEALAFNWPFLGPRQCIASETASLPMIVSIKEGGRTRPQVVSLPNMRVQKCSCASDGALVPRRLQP

[4] = biological target: Calmodulin-1 (Homo sapiens) (UniProt P0DP23); experiment: CALM1 binders on microarrays, EGTA buffer, profiling panel, biochemical, small-molecule microarray, Cy5-labelled CALM1 (AID 1111); conditions: Cy5-CALM1 binding fluorescence, higher = more signal;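 further: labelled calmodulin applied in Tris saline Tween buffer holding calcium plus EGTA and DTT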
[5] = biological target: Calmodulin-1 (Homo sapiens) (UniProt P0DP23); experiment: calcium-bound CALM1 binders on microarrays, profiling panel, artefact control for SMM control-protein annotation, biochemical, small-molecule microarray, Cy5-labelled CALM1, plus calcium (AID 1112); conditions: Cy5-CALM1 binding fluorescence, higher = more signal;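 further: score merges spot fluorescence with signal to noise from triplicate slides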
[6] = small-molecule microarray binders of probe aWnt5a, primary screen, biochemical, biotinylated probe, 635/667 nm fluorescence (AID 1113); conditions: higher = more signal;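 further: score merges 667 nm fluorescence intensity with signal-to-noise per printed feature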
[7] = small-molecule microarray binders of probe aShh, primary screen, biochemical, biotinylated probe, 635/667 nm fluorescence (AID 1114); conditions: higher = more signal;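 further: probe is biotin-labelled aShh protein from a stem cell growth factor screen; measures binding of labelled protein to compounds printed on the slide; score merges feature fluorescence at 667 nm with signal-to-noise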
[8] = small-molecule microarray binders of probe aNog, primary screen, biochemical, biotinylated probe, 635/667 nm fluorescence (AID 1115); conditions: higher = more signal;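 further: probe is biotinylated aNog protein used at 0.15 µg/mL for 1 h at 4 C; z-score combines 667 nm fluorescence of each spot with its signal to noise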
[9] = biological target: Torsin-1A-interacting protein 1 (Homo sapiens) (UniProt Q5JTV8); experiment: LAP1 binders from COS7 cell lysate, primary screen, small-molecule microarray, 635/667 nm fluorescence (AID 1116); conditions: COS7-hLAP1 lysate binding, 635 nm fluorescence, higher = more signal
Sequence of Torsin-1A-interacting protein 1 (Homo sapiens) (Q5JTV8 whole entry, looked up): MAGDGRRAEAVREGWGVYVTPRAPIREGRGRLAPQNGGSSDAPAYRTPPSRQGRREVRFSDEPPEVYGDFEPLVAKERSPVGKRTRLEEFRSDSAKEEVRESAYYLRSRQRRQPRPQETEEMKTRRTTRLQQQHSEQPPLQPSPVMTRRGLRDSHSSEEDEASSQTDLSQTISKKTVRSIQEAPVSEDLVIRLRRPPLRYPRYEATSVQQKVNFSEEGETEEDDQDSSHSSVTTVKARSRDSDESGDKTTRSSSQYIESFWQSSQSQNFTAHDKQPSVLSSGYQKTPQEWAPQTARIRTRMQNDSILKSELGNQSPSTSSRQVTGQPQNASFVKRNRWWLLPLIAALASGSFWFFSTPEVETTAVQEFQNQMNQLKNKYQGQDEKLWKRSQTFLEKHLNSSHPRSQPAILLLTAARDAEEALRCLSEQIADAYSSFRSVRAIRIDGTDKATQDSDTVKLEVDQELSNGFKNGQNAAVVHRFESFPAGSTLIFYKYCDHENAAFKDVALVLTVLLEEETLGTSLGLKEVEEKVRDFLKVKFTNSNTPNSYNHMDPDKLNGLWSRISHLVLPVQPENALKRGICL

[10] = biological target: Alpha-bungarotoxin (Bungarus multicinctus) (UniProt P60615); experiment: alpha-bungarotoxin binders on microarray, profiling panel, artefact control for SMM control protein annotation, biochemical, small-molecule microarray, Alexa647 label, 635/667 nm fluorescence (AID 1117); conditions: alpha-BTX-A647 binding fluorescence, higher = more signal
Sequence of Alpha-bungarotoxin (Bungarus multicinctus) (P60615 whole entry, looked up): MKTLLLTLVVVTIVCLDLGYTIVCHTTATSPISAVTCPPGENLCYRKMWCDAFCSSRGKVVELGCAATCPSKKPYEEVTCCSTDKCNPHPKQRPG

Row | SMILES | composite z-score [1] | z-score [2] | composite z-score [3] | composite z-score [4] | composite z-score [5] | composite z-score [6] | composite z-score [7] | composite z-score [8] | composite z-score [9] | composite z-score [10]
1 | COC(=O)C(CC#Cc1ccc2c(c1)[C@]1(C(=O)N2)[C@H](c2ccc(OCCO)cc2)N2[C@H](c3ccccc3)[C@H](c3ccccc3)OC(=O)[C@H]2[C@@H]1C(=O)N1CCc2cc(OC)c(OC)cc2C1)C(=O)OC | 1.4 | -1.01 | 0.459 | 1.66 | 0.236 | 0.296 | 0.191 | -0.422 | 1.58 | 1.77
2 | O=C1c2ccccc2[C@](Cc2ccccc2I)(C(=O)NCCN2CCOCC2)[C@H](c2ccc(CO)cc2)N1C1CCCCC1 | 0.994 | -2.48 | 0.804 | 1.13 | 0.315 | 0.0286 | 0.359 | 0.0308 | 0.494 | 1.83
3 | [N-]=[N+]=Nc1ccccc1[C@H]1OC(c2ccc(OCCCO)cc2)=N[C@@]1(CCS(=O)(=O)c1ccccc1)C(=O)NCC(O)CO (stereo not given in full) | 1.46 | -0.604 | -0.671 | 1.15 | 0.211 | 0.027 | 0.0611 | -0.62 | 1.93 | 1.21
4 | COc1ccc([C@H]2OC[C@@H]3C[C@@H](Cc4ccccc4)C(=O)N32)cc1 | -0.235 | -0.859 | 0.311 | -0.05 | -0.317 | -0.0203 | -0.0146 | -0.0273 | 0.53 | -0.429
5 | COCCOC(=O)N1C(=O)[C@@]2(c3cc(C#Cc4ccc(OC)cc4)ccc31)[C@H](c1ccc(OCCO)cc1)N1[C@H](c3ccccc3)[C@H](c3ccccc3)OC(=O)[C@H]1[C@@H]2C(=O)N1CCN(c2ncccn2)CC1 | 0.819 | -1.45 | 1.08 | 1.12 | 0.715 | -0.0585 | -0.26 | 0.0308 | 0.391 | 0.953
6 | Oc1ccc2cc[n+](Cc3sc4ccccc4c3Cl)cc2c1 | -0.317 | 0.514 | 0.0344 | -0.481 | -0.683 | -0.124 | 0.318 | -0.29 | 1.22 | 1.02
7 | COc1ccc(C#Cc2ccc3c(c2)[C@]2(C(=O)N3)[C@H](C(=O)Nc3nc4ccccc4s3)[C@H]3C(=O)O[C@H](c4ccccc4)[C@H](c4ccccc4)N3[C@@H]2c2ccc(O)cc2)cc1 | 1.42 | -1.04 | 0.653 | 1.7 | 0.782 | 0.383 | 1.3 | 2.23 | 0.934 | 1.66
8 | CN1C(=O)C2C=CC(C(O)c3ccc([N+](=O)[O-])cc3)N(N3CCCCC3)C2C1=O (stereo not given) | 1.33 | 0.702 | 0.169 | 1.42 | 0.0877 | 0.0913 | 0.108 | 1.59 | -0.0204 | 1.08
9 | COc1cc(NN2C(C(O)c3ccco3)C=CC3C(=O)N(c4ccccc4)C(=O)C32)cc(OC)c1OC (stereo not given) | -0.271 | -0.937 | -0.198 | -0.3 | -0.657 | -0.213 | -0.29 | 0.133 | 1.05 | 0.425
10 | COC(=O)[C@@]1(Cc2ccc(OC)cc2)[C@H]2c3cc(C(=O)N4CCCC4)n(Cc4ccc(C)c(F)c4F)c3C[C@H]2CN1C(=O)c1ccccc1 | 1.48 | -2.34 | -0.401 | 2.14 | 1.3 | -0.0553 | -0.155 | 1.65 | 0.113 | 1.55
11 | O=C1O[C@@H](c2ccccc2)[C@@H](c2ccccc2)N2[C@@H](c3ccccc3OCCO)[C@]3(C(=O)Nc4ccccc43)[C@@H](C(=O)Nc3nc4ccccc4s3)[C@H]12 | 1.45 | -3.25 | 0.108 | 1.41 | 0.494 | -0.0621 | 0.206 | 1.96 | 0.618 | 1.56
12 | C=C(C)[C@@H]1CC=C(C(O)C2C=CC3C(=O)N(c4ccccc4)C(=O)C3N2Nc2ccccc2)CC1 (stereo not given in full) | 0.478 | -1.38 | 0.261 | 2.06 | 0.103 | 0.212 | 0.642 | 1.95 | 1.79 | 2.62
13 | O=C(CS)NCCCCCCNC(=O)[C@@H]1C[C@@H]2C(=O)N[C@@H](Cc3ccccc3)C(=O)N2[C@@H]1c1cccc(OCCO)c1 | 1.39 | -0.698 | 0.934 | 0.309 | 0.414 | 0.0102 | 0.265 | 0.0637 | 0.585 | 1.2
14 | C[N+](C)(C)CCCC[C@@H]1NC(=O)[C@H]2C[C@@H](C(=O)NCCCCCCNC(=O)CS)[C@@H](c3cccc(OCCO)c3)N2C1=O | -1.51 | -0.242 | -1.55 | -0.149 | 0.105 | -0.202 | -0.17 | -0.175 | -0.933 | -1.06
15 | COc1ccc(C#Cc2ccc3c(c2)[C@]2(C(=O)N3)[C@H](c3ccccc3OCCO)N3[C@H](c4ccccc4)[C@H](c4ccccc4)OC(=O)[C@H]3[C@@H]2C(=O)Nc2nc3ccccc3s2)cc1 | 1.35 | -2.83 | 0.464 | 0.844 | -0.104 | -0.128 | -0.0556 | 1.76 | 0.307 | 1.62
16 | CC(C)C[C@@H]1NC(=O)[C@@H]2C[C@H](C(=O)O)[C@H](c3cccc(OCCO)c3)N2C1=O | -0.366 | 0.148 | -0.312 | 0.26 | 0.758 | -0.147 | -0.199 | -0.066 | 0.517 | -0.937
17 | O=C1O[C@H](c2ccccc2)[C@H](c2ccccc2)N2[C@H]1[C@@H](C(=O)N1CCCCCCC1)[C@]1(C(=O)Nc3ccc(C#CCCO)cc31)[C@H]2c1ccccc1OCCO | 1.62 | -1.53 | 1.91 | 3.03 | 1.73 | 1.69 | 3.01 | 2.38 | 5.84 | 4.84
18 | [N-]=[N+]=NCc1ccccc1[C@@H]1OC(c2ccc(OCCCO)cc2)=N[C@]1(Cc1ccccc1)C(N)=O | 1.45 | -1.3 | -0.33 | 2.2 | 1.02 | -0.0286 | 0.365 | 1.14 | -0.402 | 2.14
19 | O=C(NCCO)C1=C[C@H](Oc2ccccc2I)[C@@H](O)[C@H](N(Cc2ccco2)C(=O)Cc2ccccc2)C1 | -0.0509 | 0.807 | 0.51 | -0.0916 | -0.671 | 0.0057 | -0.209 | 0.0129 | 0.591 | -0.0333
20 | CCC[C@@H]1C[C@@]1(CCC)[C@@H](NS(=O)(=O)c1cccc2cccnc12)c1ccc(Cl)cc1 | 1.23 | -1.38 | -0.385 | 0.976 | 1.28 | 0.0839 | 0.426 | 1.1 | 0.731 | 0.6
21 | CN(C)C(=O)[C@@]1(CCS(=O)(=O)c2ccccc2)COC(c2ccc(OCCCO)cc2)=N1 | 1.31 | -2.25 | 0.149 | 0.614 | -0.429 | -0.154 | 0.414 | -0.288 | 2.75 | 0.301
22 | CCCC[C@H]1OB(O)C[C@H]2C1=C(COC)Cn1c(=O)n(-c3ccccc3)c(=O)n12 | 0.039 | -0.673 | 0.358 | -0.215 | -0.421 | -0.0792 | -0.0977 | 0.445 | 0.0892 | 0.0547
23 | CCOC(=O)C[C@H]1[C@H](OC(=O)c2ccc(C(=O)c3ccccc3)cc2)[C@@H](NC(=O)c2ccc3ccccc3n2)c2cc(OCCCO)ccc2N1C(=O)c1ccccc1 | 0.997 | -1.63 | -0.538 | 1.47 | 0.202 | 0.0079 | 0.308 | 0.217 | 0.164 | 1.05
24 | C=C(COC)/C(=C/C[C@@H](OC(=O)c1ccncc1)c1ccc(CO)o1)c1cc(C(=O)OC)ccc1OC | 1.4 | -0.557 | 1.44 | 0.209 | -0.708 | 0.0077 | -0.138 | -0.18 | 0.877 | 0.702
25 | C=CCOC(=O)[C@H]1[C@@H]2C(=O)O[C@@H](c3ccccc3)[C@@H](c3ccccc3)N2[C@@H](c2ccc(OCCOC(=O)[C@H]3C[C@H]4C(=O)N[C@@H](CCCCN(C)C)C(=O)N4[C@H]3c3ccc(O)cc3)cc2)[C@]12C(=O)Nc1ccc(I)cc12 | 1.4 | -0.151 | 1.21 | 0.536 | -0.62 | 0.114 | 0.275 | 1.14 | 1.64 | 0.864
26 | CC1CC/C=C\[C@H]2OC34C=CCN(Cc5ccccc5)C(=O)[C@H]3N(CCCO)C(=O)[C@@H]4C2C(=O)O1 (stereo not given in full) | -0.537 | -1.29 | -2.03 | -0.226 | 0.876 | -0.202 | -0.449 | 0.0522 | -0.0302 | -0.973
27 | C=CCN1C(=O)[C@@]2(Cc3ccccc31)N=C(c1ccc(OCCCO)cc1)O[C@H]2c1ccccc1 | 0.896 | -2.11 | 0.308 | 0.355 | -0.231 | 0.0458 | 0.308 | 0.89 | 0.895 | 0.306

Source: PubChem BioAssay
